# Where “and” joins values, the source holds several entries; their conditions need not be identical. Equal values may be shown once. The whole screen tested about 340,000 compounds, of which about 4,500 (1.3%) were called active. Roughly 5% stayed inconclusive and do not appear here. Shown is part of a subset that was picked to be rich in actives. Values without a mark were called inactive. Calls follow the shape of the dose curve; as a rule, active = well fitted inhibition curve with a large enough effect; inconclusive = small, poorly fitted or top-dose-only effect, or another doubt; inactive = no such curve, though single readings can be large or run the other way.
# Molecular target: DNA polymerase beta (Homo sapiens) (UniProt P06746)
# Assay: qHTS Assay for Inhibitors of DNA Polymerase Beta
# Details: Pol beta primer extension/strand displacement, fluorescence kinetic; series mostly up to 114 µM; activity change, negative = inhibition: at the top concentration
# Summary of the method: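 Enzyme-only controls used 10 nM Pol beta; buffer lacking enzyme served as negative control. Compound preincubated 15 min, then 50 nM substrate added; 0 and 10 min reads at room temperature.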
# % is scaled to controls: 0 for no effect and ±100 for the full control effect; potency is read from the fitted curve at half-maximal effect.
Structure (SMILES),Potency,"activity change, negative = inhibition"
N#Cc1ccsc1NC(=O)CN1CCCCC1,–,15.9%
CCOC(=O)C(Cc1ccccc1)NC(=O)CCC(=O)c1ccc(OC)cc1 (stereo not drawn),–,4.15%
Cc1nn2c(=O)cc(COC(=O)c3ccccc3NC(=O)COc3ccccc3C)nc2s1,–,32.7%
Cc1ccc2nc(COc3ccccc3NC(=O)Nc3ccc(F)c(Cl)c3)cc(=O)n2c1,–,2.36%
COc1ccc(S(=O)(=O)n2nc(C)c(S(=O)(=O)N3CCCCCC3)c2C)cc1,–,-16.8%
CCCc1nc2sc3c(c2c(=O)n1NC(=O)CCCl)CCCC3,–,-2.23%
CCc1nc2c(cnn2-c2ccc(C)cc2)c(=O)n1-c1ccc(C)cc1,–,-17.5%
Cc1ccc(OCC(=O)OCc2cc(=O)n3nc(C4CC4)sc3n2)cc1C,–,35.9%
CCc1cccc(-n2nnc(-c3nsc(NC(=O)c4ccc(C)cc4)n3)c2C)c1,–,-13.5%
O=c1/c(=C/c2ccc(CNS(=O)(=O)c3ccccc3)o2)sc2n1CCN=2,50.1 µM (active),–
Cc1nn(-c2ccc(F)cc2)c(-n2cccc2)c1C(=O)N1CCN(c2ccccc2)CC1,–,-8.92%
COCCCNc1nc2c(-c3cccc(C(F)(F)F)c3)nnn2c2ccccc12,–,-25.9%
O=C(O)c1ccc(Cn2c(SCc3ccc(F)cc3)nc3ccncc32)cc1,–,6.07%
O=C1/C(=C\c2ccccc2Cl)SC(=S)N1CCC(=O)N1CCCc2ccccc21,–,5.83%
O=C(NCCCCCCNC(=O)NCc1ccco1)NCc1ccco1,–,24.2%
O=C(CCCN1C(=O)/C(=C/c2ccccc2)SC1=S)Nc1ccc(O)cc1,–,0.267%
O=C(CSc1ccc(-c2ccco2)nn1)Nc1cccc(F)c1,–,-29.3%
CCOC(=O)c1ccc(-c2ccc(/C=C(\C#N)C(=O)Nc3ccc(C)cc3)o2)cc1,–,9.25%
Cc1ccc(-n2nc(C)c(C(=O)O)c2-n2cccc2)cc1,12.6 µM (active),–
Cc1cc(C)c(-c2n[nH]c3c2C(c2ccccc2F)N(CCO)C3=O)c(O)c1 (stereo not drawn),–,-23.3%
CC1Cc2cc(S(=O)(=O)CCC(=O)NCc3ccc(Cl)cc3)ccc2N1C(=O)C1CC1 (stereo not drawn),–,-0.0771%
Cc1ccc2cccc(NC(=O)C(C)Oc3ccc(C)c(C)c3)c2n1 (stereo not drawn),–,14.5%
N#Cc1c(-c2ccccc2)nc(SCc2cccc(C(F)(F)F)c2)[nH]c1=O,79.4 µM (active),–
Cc1ccc(-c2cc(C(=O)NN)n[nH]2)o1,–,-2.94%
COc1ccccc1N1CC(C(=O)Nc2nnc(SCC(=O)NCC3CCCO3)s2)CC1=O (stereo not drawn),–,-12.3%
O=S(=O)(NCC1OCCc2ccccc21)c1ccccc1 (stereo not drawn),–,-16.7%
C1=C(N2CCOCC2)/C(=C/c2nc3ccccc3[nH]2)CC1,20 µM (active),–

Structure (SMILES),Potency,"activity change, negative = inhibition"
CCOC(=O)c1ccc(NC(=O)Cn2c(=O)cc(C)c3c(C)nn(-c4cccc(F)c4)c32)cc1,–,9.23%
COc1ccc(-c2nc(SCC(=O)N3CCCCC3C)n[nH]2)cc1 (stereo not drawn),–,3.44%
Cc1ccc(-c2nnc(SCC(=O)NCc3ccccc3)nc2-c2ccc(C)cc2)cc1,–,-19.3%
O=C1CCCC(O)=C1N=Nc1ccc(S(=O)(=O)N2CCOCC2)cc1,–,-9.17%
CCOC(=O)C1=C(CC)Nc2ccccc2N=C1N,–,9.29%
C#CC(C)(CC)NC(=O)Cn1nnc(-c2ccc(OCc3c(F)cccc3Cl)cc2)n1 (stereo not drawn),–,-7.54%
O=C(NCc1ccccc1)c1ccc2c(c1)nc1n2CCCCC1,–,2.98%
Cc1nn(Cc2ccccc2)c(Cl)c1C(=O)OC1CCOC1=O (stereo not drawn),–,-0.814%
O=C(CSc1ncc(S(=O)(=O)c2ccc(Br)cc2)c(=O)[nH]1)Nc1ccc2c(c1)OCCO2,–,-20%
CCOC(=O)c1c(NC(=O)Cc2coc3ccc(CC)cc23)sc2c1CCC2,–,18.5%
COc1ccc(N2CCN(S(=O)(=O)c3ccc4c(c3)N(C(C)=O)CCO4)CC2)cc1,–,-5.9%
COc1ccc(-c2nc3c(c(SCC(=O)Nc4ccc(C(=O)O)cc4)n2)Cc2ccccc2O3)cc1,2.24 µM (active),–
CCOc1ccc(N(CC)S(=O)(=O)N2CCCC(C(=O)Nc3ccc(C(C)=O)cc3)C2)cc1 (stereo not drawn),–,4.94%
C=C(C)C(=O)Nc1cccc(C2=NOC3(C2)C[C@H](C(N)=O)N(C(=O)C(c2ccccc2)c2ccccc2)C3)c1 (stereo partly drawn),14.1 µM (active),–
O=C(CCCN1C(=O)/C(=C\c2ccco2)SC1=S)Nc1cccc2ccccc12,10 µM (active),–
Cn1nc(-c2ccccc2)c(-c2ccccc2)c(C(=O)Nc2ccc(S(N)(=O)=O)cc2)c1=O,–,-0.58%
O=C(O)c1ccc2c(c1)C(=O)N(NC(=O)c1ccc(O)cc1)C2=O,–,11.7%
CC(C)c1ccc2c(c1)c(SC(C)(C)C)c(CC(C)(C)C(=O)O)n2Cc1ccc(Cl)cc1,50.1 µM (active) and 31.6 µM (active),–
Nc1c(Cl)cc(S(N)(=O)=O)cc1S(N)(=O)=O,25.1 µM (active),–
CC(C)c1ccc2oc(-c3cc(NC(=O)c4cccs4)ccc3Cl)nc2c1,–,1.78%
O=C(O)c1ccc(Nc2nc(-c3ccccc3)c3cc(Br)ccc3n2)cc1,–,29.2%
Cc1cc(C)n2nc(SCC(=O)NC(=O)NCc3ccco3)nc2n1,–,-25.1%
CC(=O)NC1C(Oc2ccc(C=O)cc2)OC(COC(C)=O)C(OC(C)=O)C1OC(C)=O (stereo not drawn),39.8 µM (active),–
Cc1ccccc1-c1nnc(SCC(=O)NCc2ccc3c(c2)OCO3)n1C,–,25%
CCc1cccc(NC(=O)CN(C)S(=O)(=O)c2ccc3[nH]c4c(c3c2)CCCC4)c1,–,0.243%
CCc1ccc(NC(=O)Cn2nnc(C(=O)NCc3ccc4c(c3)OCO4)c2N)cc1,–,21.7%
